The text below walks through data of the supplement of paper PMC12350171.

Counter-ions that a name gives are not always drawn.

The experiment concerns Haemophilus parainfluenzae. Description: growth AUC normalised to DMSO control (fraction of control); higher = less growth inhibition, active = hit call of the paper. Particulars: 20 µM;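 active = AUC significantly below DMSO controls by Student t-fit with adjusted P under 0.01; inactive = not significantly reduced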. The procedure, abridged: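 Pathogens passaged twice anaerobically were inoculated at a starting OD578 of 0.01 into pre-reduced mGAM plates with drug at 20 μM and 1% DMSO, sealed with breathable membranes. Haemophilus parainfluenzae medium was supplemented with hemin and NAD. OD578 was read hourly for 24 h, with three biological replicates. Growth-curve AUC was computed by the trapezoidal rule up to the exponential-to-stationary transition and normalised to DMSO controls on the same plate.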
As for `O=S(=O)(O)c1cc(O)ccc1O` [Ethamsylate diethylammonium salt], the “growth AUC normalised to DMSO control” value is 0.98 (inactive).
For `CCc1nn(CCCN2CCN(c3cccc(Cl)c3)CC2)c(=O)n1CCOc1ccccc1` [Nefazodone hydrochloride] the value was 0.942 (inactive); for `Cc1cnc(C(=O)NCCc2ccc(S(=O)(=O)NC(=O)NC3CCCCC3)cc2)cn1` [Glipizide], 0.995 (inactive).
For `CCS(=O)(=O)CCn1c([N+](=O)[O-])cnc1C` [Tinidazole] the value was 0.987 (inactive); for `CN(C)CCC[C@@]1(c2ccc(F)cc2)OCc2cc(C#N)ccc21` [Escitalopram oxalate], 1.03 (inactive); for `Nc1ccn([C@@H]2O[C@H](CO)[C@@H](O)[C@@H]2O)c(=O)n1` [Cytarabine], 0.999 (inactive).
For `CN1CCN(CCCN2c3ccccc3Sc3ccc(C(F)(F)F)cc32)CC1` [Trifluoperazine dihydrochloride] the value was 0.927 (inactive).
With `CCOc1cc(CC(=O)N[C@@H](CC(C)C)c2ccccc2N2CCCCC2)ccc1C(=O)O` [Repaglinide], the “growth AUC normalised to DMSO control” value is 1.08 (inactive).
For `Clc1cccc(Cl)c1NC1=NCCN1` [Clonidine hydrochloride] the value was 0.978 (inactive); for `Nc1c2c(nc3ccccc13)CCCC2` [Tacrine hydrochloride], 1.01 (inactive); for `COc1ccccc1OCC(O)COC(N)=O` (configuration not stated) [Methocarbamol], 0.977 (inactive).
For `N=C(NCCCCCCNC(=N)NC(=N)Nc1ccc(Cl)cc1)NC(=N)Nc1ccc(Cl)cc1` [Chlorhexidine] the value was 0.139 (active).
